# In PubChem BioAssay (EPA / NIEHS):
# Results filed as inconclusive are left out. A structure can be active in one record and inactive in another. Calls of active or inactive are those of the source. How the source made its calls, unless noted: active means hit-call score of the fitted dose curve at least 0.9, where 1 is the maximum; inactive means score below 0.9.
# Legend:
# [1] = molecular target: human RAR-related Orphan Receptor gamma (RORg), RORC (gene 6097) (UniProt P51449); assay: ATG_RORg_TRANS: Attagene TRANS-FACTORIAL HepG2 Assay for human RAR-related Orphan Receptor gamma (RORg) (AID 2283011; active means hit-call score of the fitted dose curve at least 0.9, where 1 is the maximum)
# Method in brief: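 HepG2 cells transiently transfected with GAL4-UAS reporter units and chimeric RORg-Gal4 construct; after 24 h chemical exposure, reporter mRNA measured by RT-PCR with fluorescent capillary electrophoresis, gain of signal fitted against DMSO.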
# [2] = read-out: E-selectin (Homo sapiens) (UniProt P16581); assay: BSK_3C_Eselectin: BioMAP Diversity Plus: 3C Assay for Eselectin Biomarker Activity (AID 2283015); conditions: primary human endothelial cells (HUVEC); actives raise or lower the signal;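 further: cell surface E-selectin protein quantified by ELISA 24 h after dosing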
# Method in brief: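 Primary human umbilical vein endothelial cells (3C system), read 24 h after compound addition; E-selectin measured by ELISA. Bidirectional curve fitting against DMSO baseline; cytotoxicity by parallel SRB total-protein staining.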
# [3] = read-out: Interleukin-1 alpha (IL1a), IL1A (gene 3552); assay: BSK_BE3C_IL1a: BioMAP Diversity Plus: BE3C Assay for Interleukin-1 alpha (IL1a) Biomarker Activity (AID 2283016); conditions: primary human bronchial epithelial cells; actives raise or lower the signal
# Method in brief: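 Signal from IL-1a ELISA, taken 24 h after chemical dosing of human bronchial epithelial cells, is compared with DMSO as baseline using bidirectional curve fitting.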
# [4] = read-out: Monocyte Chemoattractant Protein-1 (MCP1), CCL2 (gene 6347); assay: BSK_3C_MCP1: BioMAP Diversity Plus: 3C Assay for Monocyte Chemoattractant Protein-1 (MCP1) Biomarker Activity (AID 2283017); conditions: primary human endothelial cells (HUVEC); actives raise or lower the signal
# Method in brief: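 Human umbilical vein endothelial cells (3C system) exposed to chemicals for 24 h; MCP-1 quantified by ELISA against the DMSO baseline with bidirectional fitting, and parallel SRB staining used to assess cytotoxicity.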
# [5] = read-out: Monocyte Chemoattractant Protein-1 (MCP1), CCL2 (gene 6347); assay: BSK_4H_MCP1: BioMAP Diversity Plus: 4H Assay for Monocyte Chemoattractant Protein-1 (MCP1) Biomarker Activity (AID 2283018); conditions: primary human endothelial cells (HUVEC); actives raise or lower the signal
# Method in brief: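 Endothelial cells from umbilical vein were treated with test chemical, then after 24 h MCP-1 levels were quantified by ELISA; endpoint values came from bidirectional fitting with DMSO as baseline of activity.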
# [6] = read-out: Human Leukocyte Antigen - DR isotype (HLADR), HLA-DRA (gene 3122); assay: BSK_3C_HLADR: BioMAP Diversity Plus: 3C Assay for Human Leukocyte Antigen - DR isotype (HLADR) Biomarker Activity (AID 2283019); conditions: primary human endothelial cells (HUVEC); actives raise or lower the signal;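 further: ELISA of cell-surface HLA-DR on HUVEC 24 h after dosing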
# Method in brief: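 HUVEC monoculture, HLA-DR measured by ELISA 24 h after chemical dosing. Fitted bidirectionally against DMSO baseline; parallel SRB staining assessed cytotoxicity, with 3C proliferation read by SRB at 48 h.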
# [7] = read-out: Interleukin-8 (IL8), CXCL8 (gene 3576); assay: BSK_3C_IL8: BioMAP Diversity Plus: 3C Assay for Interleukin-8 (IL8) Biomarker Activity (AID 2283020); conditions: primary human endothelial cells (HUVEC); actives raise or lower the signal
# Method in brief: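 Endothelial primary cells of human umbilical vein origin are dosed with chemical; after 24 h the IL-8 biomarker is measured by ELISA, and concentration–response is fitted in both directions versus DMSO.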
# [8] = molecular target: human Retinoid X Receptor beta (RXRb), RXRB (gene 6257) (UniProt P28702); assay: ATG_RXRb_TRANS: Attagene TRANS-FACTORIAL HepG2 Assay for human Retinoid X Receptor beta (RXRb) (AID 2283013; active means hit-call score of the fitted dose curve at least 0.9, where 1 is the maximum)
# Method in brief: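 Chimeric receptor-Gal4 activity was assessed in transiently transfected human HepG2 cells after 24 h exposure. Transcripts from GAL4-UAS reporters were quantified by fluorescent RT-PCR and capillary electrophoresis, with DMSO as negative control and baseline.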
# [9] = molecular target: human Thyroid Receptor alpha (THRa1), THRA (gene 7067) (UniProt P10827); assay: ATG_THRa1_TRANS: Attagene TRANS-FACTORIAL HepG2 Assay for human Thyroid Receptor alpha (THRa1) (AID 2283014; active means hit-call score of the fitted dose curve at least 0.9, where 1 is the maximum)
# Method in brief: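 HepG2 cells transiently transfected with chimeric NR-Gal4 and GAL4-UAS reporter units, dosed 24 h. Reporter mRNA quantified by RT-PCR, fluorescent labeling, HpaI digestion and capillary electrophoresis; gain-of-signal fit versus DMSO.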
# [10] = molecular target: Retinoic acid receptor RXR-alpha (Homo sapiens) (UniProt P19793); assay: ATG_RXRa_TRANS: Attagene TRANS-FACTORIAL HepG2 Assay for human Retinoid X Receptor alpha (RXRa) (AID 2283012; active means hit-call score of the fitted dose curve at least 0.9, where 1 is the maximum)
# Method in brief: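 Measures exogenous chimeric NR-GAL4 activity in transfected HepG2 liver cells after 24 h of dosing. Induced reporter mRNA was detected by RT-PCR with capillary electrophoresis, and gain of signal was analysed against DMSO.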
# Sequence of E-selectin (Homo sapiens) (P16581 whole entry, looked up): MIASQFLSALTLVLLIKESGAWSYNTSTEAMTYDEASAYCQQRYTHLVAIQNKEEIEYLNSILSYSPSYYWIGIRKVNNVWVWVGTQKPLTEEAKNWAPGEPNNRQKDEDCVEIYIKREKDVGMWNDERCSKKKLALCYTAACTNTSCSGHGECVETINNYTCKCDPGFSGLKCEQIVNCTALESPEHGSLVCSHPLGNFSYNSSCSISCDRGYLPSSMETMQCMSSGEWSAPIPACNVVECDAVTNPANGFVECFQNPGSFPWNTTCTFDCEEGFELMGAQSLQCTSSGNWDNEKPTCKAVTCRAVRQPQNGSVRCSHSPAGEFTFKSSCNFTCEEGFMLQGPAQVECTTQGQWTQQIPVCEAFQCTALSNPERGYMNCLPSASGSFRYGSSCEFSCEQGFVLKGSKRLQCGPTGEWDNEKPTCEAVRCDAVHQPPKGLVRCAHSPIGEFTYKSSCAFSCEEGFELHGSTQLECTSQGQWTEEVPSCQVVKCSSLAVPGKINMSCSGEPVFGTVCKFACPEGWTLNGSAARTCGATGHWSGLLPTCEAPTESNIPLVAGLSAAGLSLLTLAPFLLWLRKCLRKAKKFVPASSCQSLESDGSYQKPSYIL
# Sequence of Retinoic acid receptor RXR-alpha (Homo sapiens) (P19793 whole entry, looked up, the tested form may be a part): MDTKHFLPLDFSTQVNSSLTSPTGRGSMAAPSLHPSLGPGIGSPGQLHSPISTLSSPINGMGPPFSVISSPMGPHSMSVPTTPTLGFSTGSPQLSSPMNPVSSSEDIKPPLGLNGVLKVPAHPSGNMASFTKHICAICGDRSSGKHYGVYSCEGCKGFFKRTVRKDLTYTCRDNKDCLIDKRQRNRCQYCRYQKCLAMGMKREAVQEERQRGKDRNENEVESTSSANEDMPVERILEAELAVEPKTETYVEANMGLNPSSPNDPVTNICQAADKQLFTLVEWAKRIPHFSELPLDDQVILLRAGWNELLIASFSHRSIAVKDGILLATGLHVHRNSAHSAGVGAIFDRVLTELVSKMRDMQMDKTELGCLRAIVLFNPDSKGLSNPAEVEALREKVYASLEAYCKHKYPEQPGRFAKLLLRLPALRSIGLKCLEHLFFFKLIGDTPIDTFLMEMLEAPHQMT
# Sequence of human Retinoid X Receptor beta (RXRb), RXRB (gene 6257) (P28702 whole entry, looked up, the tested form may be a part): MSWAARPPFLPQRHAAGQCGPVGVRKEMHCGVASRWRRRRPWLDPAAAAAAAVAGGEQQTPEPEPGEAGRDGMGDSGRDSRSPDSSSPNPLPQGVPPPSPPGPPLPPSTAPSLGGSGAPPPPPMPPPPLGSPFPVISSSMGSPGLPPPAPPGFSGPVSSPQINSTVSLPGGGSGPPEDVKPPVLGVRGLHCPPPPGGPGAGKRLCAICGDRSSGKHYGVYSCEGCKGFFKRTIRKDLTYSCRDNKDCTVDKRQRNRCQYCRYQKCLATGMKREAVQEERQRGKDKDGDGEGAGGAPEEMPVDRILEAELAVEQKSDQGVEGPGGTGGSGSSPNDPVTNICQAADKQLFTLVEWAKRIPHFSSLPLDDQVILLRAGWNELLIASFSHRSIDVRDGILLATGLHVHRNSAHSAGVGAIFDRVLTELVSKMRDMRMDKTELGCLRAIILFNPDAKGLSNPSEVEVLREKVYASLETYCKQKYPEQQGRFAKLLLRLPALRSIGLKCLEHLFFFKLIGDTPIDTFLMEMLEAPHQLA
# Sequence of human RAR-related Orphan Receptor gamma (RORg), RORC (gene 6097) (P51449 whole entry, looked up, the tested form may be a part): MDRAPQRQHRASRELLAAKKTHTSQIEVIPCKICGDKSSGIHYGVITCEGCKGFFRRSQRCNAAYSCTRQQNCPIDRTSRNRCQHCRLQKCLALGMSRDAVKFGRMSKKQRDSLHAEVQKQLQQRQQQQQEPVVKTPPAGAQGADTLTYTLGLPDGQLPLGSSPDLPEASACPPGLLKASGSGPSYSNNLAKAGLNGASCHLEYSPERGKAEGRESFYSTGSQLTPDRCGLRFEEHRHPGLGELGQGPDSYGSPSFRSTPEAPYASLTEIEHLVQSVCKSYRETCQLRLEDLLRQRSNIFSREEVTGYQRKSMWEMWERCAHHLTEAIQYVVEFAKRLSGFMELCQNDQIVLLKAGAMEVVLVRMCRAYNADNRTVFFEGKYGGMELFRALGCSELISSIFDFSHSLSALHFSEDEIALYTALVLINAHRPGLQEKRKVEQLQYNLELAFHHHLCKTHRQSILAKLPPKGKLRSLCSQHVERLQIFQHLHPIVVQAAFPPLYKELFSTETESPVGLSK
# Sequence of human Thyroid Receptor alpha (THRa1), THRA (gene 7067) (P10827 whole entry, looked up, the tested form may be a part): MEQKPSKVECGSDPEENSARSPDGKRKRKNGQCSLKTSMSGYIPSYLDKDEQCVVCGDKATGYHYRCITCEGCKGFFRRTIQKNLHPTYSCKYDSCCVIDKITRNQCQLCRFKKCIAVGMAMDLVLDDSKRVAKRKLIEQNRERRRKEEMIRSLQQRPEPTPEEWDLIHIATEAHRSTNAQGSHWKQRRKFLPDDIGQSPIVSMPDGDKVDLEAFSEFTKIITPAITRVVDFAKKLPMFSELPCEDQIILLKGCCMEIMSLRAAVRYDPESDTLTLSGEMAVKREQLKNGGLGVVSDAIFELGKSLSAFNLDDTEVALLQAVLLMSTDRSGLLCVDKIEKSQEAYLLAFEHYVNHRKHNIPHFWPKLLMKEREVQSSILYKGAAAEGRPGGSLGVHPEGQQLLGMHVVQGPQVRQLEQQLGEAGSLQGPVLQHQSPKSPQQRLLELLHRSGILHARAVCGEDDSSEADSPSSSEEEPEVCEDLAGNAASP
smiles,measurement,setting,value
C=CC(=C)CC/C=C(\C)CCC=C(C)C,outcome,[1],inactive
same,outcome,[2],inactive
same,outcome,[3],inactive
same,outcome,[4],inactive
same,outcome,[5],inactive
same,outcome,[6],inactive
same,outcome,[7],inactive
CCOC(C)=O,outcome,[1],inactive
same,AC50,[8],26.6 µM (active)
same,outcome,[8],inactive
same,outcome,[9],inactive
CCCCCCCCCCCC(=O)NCCCN(C)C,outcome,[10],inactive
CCCCCCCCCCCCCC[n+]1ccccc1,outcome,[10],inactive
same,outcome,[8],inactive
FC(F)(F)C(F)(F)C(F)(F)C(F)(F)I,outcome,[10],inactive
CCCCc1ccc2ccccc2c1S(=O)(=O)O,outcome,[1],inactive
same,AC50,[8],77.1 µM (active)
c1ccc2c(c1)CCC2,outcome,[10],inactive
CCCCN(C)C,outcome,[10],inactive
same,outcome,[8],inactive
O=C(F)C(F)(F)C(F)(F)C(F)(F)C(=O)F,outcome,[10],inactive
O=C(c1ccccc1)c1ccccc1,outcome,[1],inactive
same,outcome,[2],inactive
same,outcome,[3],inactive
same,outcome,[4],inactive
same,outcome,[5],inactive
same,outcome,[6],inactive
same,outcome,[7],inactive
C=CC(F)(F)C(F)(F)C(F)(F)C(F)(F)F,outcome,[10],inactive
CCN(CC)CC,outcome,[1],inactive
same,outcome,[9],inactive
FC(F)=C(F)C(F)(F)C(F)(F)C(F)(F)C(F)F,outcome,[10],inactive
CCCCCCCCCC=CCC1CC(=O)OC1=O (configuration not stated),outcome,[1],inactive
same,outcome,[8],inactive
CN(Cc1cnc2nc(N)nc(N)c2n1)c1ccc(C(=O)N[C@@H](CCC(=O)O)C(=O)O)cc1,outcome,[1],inactive
same,outcome,[8],inactive
same,outcome,[2],inactive
same,outcome,[3],inactive
same,outcome,[4],inactive
same,outcome,[5],inactive
same,outcome,[6],inactive
same,outcome,[7],inactive
